{
  "source": "the antibiotic and cytotoxicity screens of Wong et al. (2023)",
  "note": "Hit rate of the full screen: of about 39,000 compounds, about 3,300 (8.5%) were called active. This is one part of a sample in which actives are shown more often than they occur.",
  "data": [
    {"system": "HepG2", "test": "cytotoxicity call (relative viability < 0.9)", "conditions": "10 µM", "values": [
      {"smiles": "C[C@@H]1CN([C@H](C)CO)C(=O)Cc2cc(NC(=O)Cn3cnnn3)ccc2O[C@H]1CN(C)Cc1ccccc1", "cytotoxicity call": "inactive"},
      {"smiles": "C[C@H]1CCCCO[C@H](CN(C)S(C)(=O)=O)[C@@H](C)CN([C@@H](C)CO)C(=O)c2cc(NS(C)(=O)=O)ccc2O1", "cytotoxicity call": "inactive"},
      {"smiles": "C[C@@H]1CN([C@@H](C)CO)C(=O)c2c(c3ccccc3n2C)-c2ccccc2CO[C@@H]1CN(C)Cc1cccc(C(=O)O)c1", "cytotoxicity call": "inactive"},
      {"smiles": "CC(C)CC#Cc1ccc2c(c1)O[C@@H](CN(C)S(=O)(=O)c1ccc(F)cc1)[C@H](C)CN([C@H](C)CO)S2(=O)=O", "cytotoxicity call": "inactive"},
      {"smiles": "COc1cc2ccc(=O)oc2c(OC)c1OC", "cytotoxicity call": "inactive"},
      {"smiles": "C[C@@H]1CN([C@H](C)CO)C(=O)c2cccc(NS(=O)(=O)c3ccc(F)cc3)c2O[C@@H]1CN(C)S(C)(=O)=O", "cytotoxicity call": "inactive"},
      {"smiles": "C[C@@H]1CN([C@H](C)CO)C(=O)Cc2cc(NC(=O)Nc3ccc(C(F)(F)F)cc3)ccc2O[C@H]1CN(C)CC1CCCCC1", "cytotoxicity call": "active"},
      {"smiles": "C[C@@H]1CN([C@H](C)CO)C(=O)Cc2cc(NS(=O)(=O)c3ccc(Cl)cc3)ccc2O[C@H]1CN(C)S(C)(=O)=O", "cytotoxicity call": "inactive"},
      {"smiles": "C[C@@H]1CCCCO[C@@H](CN(C)Cc2ccc(C(=O)O)cc2)[C@@H](C)CN([C@@H](C)CO)C(=O)c2cc(NC(=O)Nc3cccc4ccccc34)ccc2O1", "cytotoxicity call": "inactive"},
      {"smiles": "Cl.O=C(Nc1ccccc1)OCC(CN1CCCCC1)OC(=O)Nc1ccccc1", "note": "(centres undefined)", "cytotoxicity call": "active"},
      {"smiles": "CC(C)NC(=O)Nc1ccc2c(c1)C(=O)N([C@@H](C)CO)C[C@@H](C)[C@H](CN(C)Cc1ccc(C(=O)O)cc1)O2", "cytotoxicity call": "inactive"},
      {"smiles": "C[C@@H]1CN([C@@H](C)CO)C(=O)c2cc(NC(=O)Nc3ccccc3)ccc2O[C@@H](C)CCCCO[C@@H]1CN(C)C(=O)Nc1ccccc1", "cytotoxicity call": "inactive"},
      {"smiles": "COc1ccc(NC(=O)O[C@H]2[C@H](OC(=O)Nc3ccccc3-c3ccccc3)[C@@H](OC(=O)Nc3ccccc3-c3ccccc3)[C@@H](OC)O[C@@H]2COC(=O)NCCCCCC(=O)NO)cc1", "cytotoxicity call": "inactive"},
      {"smiles": "O=C(C[C@@H]1CC[C@@H](NC(=O)Cc2ccccn2)[C@@H](CO)O1)NCCc1ccncc1", "cytotoxicity call": "inactive"},
      {"smiles": "C[C@H]1CN([C@@H](C)CO)C(=O)Cc2cc(NC(=O)Nc3ccc(C(F)(F)F)cc3)ccc2O[C@H]1CN(C)C(=O)Nc1ccc(F)cc1", "cytotoxicity call": "active"},
      {"smiles": "COCC(=O)N(C)C[C@H]1Oc2cc(C#C[C@@H](C)O)ccc2S(=O)(=O)N([C@H](C)CO)C[C@@H]1C", "cytotoxicity call": "inactive"},
      {"smiles": "COc1ccc(S(=O)(=O)N(C)C[C@H]2OCCCC[C@@H](C)Oc3ccc(NC(=O)Nc4ccc5c(c4)OCO5)cc3C(=O)N([C@H](C)CO)C[C@@H]2C)cc1", "cytotoxicity call": "inactive"},
      {"smiles": "CC(C)(C)NC[C@@H](O)CSc1nc(-c2ccc(C(N)=O)s2)cs1", "cytotoxicity call": "inactive"},
      {"smiles": "COCC(=O)N1C[C@H](C)[C@H](OC)CN(C)C(=O)c2ccc(NC(=O)Nc3ccccc3)cc2OC[C@@H]1C", "cytotoxicity call": "inactive"},
      {"smiles": "C[C@H](O)C#Cc1ccc2c(c1)O[C@H](CN(C)C)[C@@H](C)CN([C@@H](C)CO)S2(=O)=O", "cytotoxicity call": "inactive"},
      {"smiles": "C[C@@H]1CN([C@H](C)CO)C(=O)c2cccc(NC(=O)c3cnccn3)c2O[C@@H]1CN(C)Cc1ccccc1", "cytotoxicity call": "inactive"},
      {"smiles": "COC[C@H](C)N1C[C@H](C)[C@@H](CN(C)Cc2ccc(Oc3ccccc3)cc2)Oc2c(NC(=O)c3ccncc3)cccc2C1=O", "cytotoxicity call": "active"},
      {"smiles": "C[C@@H]1CCCCO[C@H](CN(C)Cc2ccc3c(c2)OCO3)[C@H](C)CN([C@H](C)CO)C(=O)c2cc(NS(=O)(=O)c3ccc(F)cc3)ccc2O1", "cytotoxicity call": "inactive"},
      {"smiles": "COc1ccc2c3c([nH]c2c1)[C@H](CO)N(Cc1ccncc1)C[C@]13CCN(CC1)Cc1ccc(cc1)-c1ccccn1", "cytotoxicity call": "inactive"},
      {"smiles": "O=C(Cc1ccccc1)NCCN1CCOCC1", "cytotoxicity call": "inactive"},
      {"smiles": "CCS(=O)(=O)N1C[C@]2(CCN(CC2)C(=O)Nc2c(noc2C)C)c2c(n(c3cc(ccc23)OC)C)[C@@H]1CO", "cytotoxicity call": "inactive"},
      {"smiles": "C[C@H]1CN([C@@H](C)CO)C(=O)c2cc(NC(=O)Nc3ccc4c(c3)OCO4)ccc2O[C@@H]1CN(C)C(=O)Nc1cccc2ccccc12", "cytotoxicity call": "inactive"},
      {"smiles": "COC(=O)[C@@H](Cc1ccc(-n2cc(COc3ccccc3/C=C(C)/C=C/C(=O)NO)nn2)cc1)N1CC2=C[C@H](C3CC3)n3c(=O)n(C)c(=O)n3[C@@H]2[C@H]1[C@H](O)Cc1ccccc1", "cytotoxicity call": "inactive"},
      {"smiles": "C[C@@H]1CN([C@@H](C)CO)C(=O)c2cc(NS(=O)(=O)c3cn(C)cn3)ccc2O[C@@H](C)CCCCO[C@H]1CN(C)C(=O)CCCN(C)C", "cytotoxicity call": "inactive"},
      {"smiles": "C[C@@H]1CN([C@H](C)CO)C(=O)c2cc(C#CC3CCCCC3)cnc2O[C@H]1CN(C)C(=O)c1ccncc1", "cytotoxicity call": "inactive"},
      {"smiles": "C[C@H]1CN([C@@H](C)CO)C(=O)c2cccc(NS(C)(=O)=O)c2O[C@H]1CN(C)S(=O)(=O)c1ccc(Cl)cc1", "cytotoxicity call": "inactive"},
      {"smiles": "CCC(=O)N[C@@H]1CC[C@@H](CC(=O)OC)O[C@H]1CO", "cytotoxicity call": "inactive"},
      {"smiles": "C[C@@H]1CCCCO[C@H](CN(C)C(=O)Nc2ccc(F)cc2)[C@@H](C)CN([C@H](C)CO)C(=O)c2cc(NS(=O)(=O)c3cccs3)ccc2O1", "cytotoxicity call": "inactive"},
      {"smiles": "O=C(C[C@H]1CC[C@H]2[C@@H](COC[C@@H](O)CN2C(=O)c2ccccc2)O1)N1CCOCC1", "cytotoxicity call": "inactive"},
      {"smiles": "Cc1ccc(S(=O)(=O)Nc2ccc3c(c2)C(=O)N([C@H](C)CO)C[C@H](C)[C@@H](CN(C)C(=O)Nc2ccc(F)cc2)OCCCC[C@H](C)O3)cc1", "cytotoxicity call": "active"},
      {"smiles": "CC(C)NC(=O)Nc1cccc2c1O[C@@H](CN(C)Cc1ccc(Oc3ccccc3)cc1)[C@@H](C)CN([C@@H](C)CO)C2=O", "cytotoxicity call": "inactive"},
      {"smiles": "C[C@H](CO)N1C[C@H](C)[C@@H](CN(C)CC2CCCCC2)Oc2ccc(NC(=O)Nc3cccc4ccccc34)cc2CC1=O", "cytotoxicity call": "inactive"},
      {"smiles": "C[C@H](C(=O)N(C)C[C@H]1OCc2ccccc2-c2c(n(C)c3ccccc23)C(=O)N([C@@H](C)CO)C[C@@H]1C)c1ccccc1", "cytotoxicity call": "active"},
      {"smiles": "Cc1ccc(S(=O)(=O)N(C)C[C@@H]2OCCCC[C@@H](C)Oc3ccc(NC(=O)C4CCCCC4)cc3C(=O)N([C@H](C)CO)C[C@@H]2C)cc1", "cytotoxicity call": "inactive"},
      {"smiles": "Cn1c(=O)cc(N2CCCC(N)C2)n(Cc2ccccc2C#N)c1=O.O=C(O)c1ccccc1", "note": "(centres undefined)", "cytotoxicity call": "active"},
      {"smiles": "O=C1O[C@H](c2ccccc2)[C@H](c2ccccc2)N2[C@H]1[C@@H](C(=O)O)[C@]1(C(=O)Nc3ccc(C#CC4=CCCCC4)cc31)[C@H]2c1ccccc1OCCO", "cytotoxicity call": "active"},
      {"smiles": "C[C@@H]1CN([C@H](C)CO)C(=O)c2cc(C#Cc3ccccc3F)cnc2O[C@H]1CN(C)S(=O)(=O)c1ccccc1F", "cytotoxicity call": "inactive"},
      {"smiles": "C[C@H](CO)N1C[C@H](C)[C@H](CN(C)C(=O)Nc2ccc(C(F)(F)F)cc2)Oc2ccc(NC(=O)C3CCCCC3)cc2CC1=O", "cytotoxicity call": "inactive"},
      {"smiles": "C[C@H]1CN([C@@H](C)CO)C(=O)Cc2cc(NC(=O)Cn3cnnn3)ccc2O[C@@H]1CN(C)Cc1ccccc1", "cytotoxicity call": "inactive"},
      {"smiles": "C[C@@H]1CCCCO[C@H](CN(C)S(=O)(=O)c2ccc(Cl)cc2)[C@H](C)CN([C@@H](C)CO)C(=O)c2cc(NS(=O)(=O)c3ccc(F)cc3)ccc2O1", "cytotoxicity call": "active"},
      {"smiles": "C[C@@H]1CCCCO[C@@H](CN(C)S(=O)(=O)c2cccs2)[C@H](C)CN([C@@H](C)CO)C(=O)c2cc(NC(=O)c3ccccc3)ccc2O1", "cytotoxicity call": "inactive"},
      {"smiles": "CON=C(C(=O)NC1C(=O)N2C(C(=O)[O-])=C(CSc3nc(=O)c([O-])nn3C)CSC12)c1csc(N)n1.O.O.O.[Na+].[Na+]", "note": "(centres undefined)", "cytotoxicity call": "inactive"},
      {"smiles": "CC(C)NC(=O)N(C)C[C@H]1Oc2ccc(NC(=O)c3ccncc3)cc2CC(=O)N([C@@H](C)CO)C[C@H]1C", "cytotoxicity call": "inactive"},
      {"smiles": "C[C@@H]1CCCCO[C@H](CN(C)Cc2ccc(C(=O)Nc3ccccc3N)cc2)[C@@H](C)CN([C@H](C)CO)C(=O)c2cc(NC(=O)c3ccccc3)ccc2O1", "cytotoxicity call": "active"},
      {"smiles": "Cc1n[nH]c(C)c1N", "cytotoxicity call": "inactive"},
      {"smiles": "O=S1(=O)C[C@H](NCc2cccnc2)[C@@H](O)C1", "cytotoxicity call": "inactive"},
      {"smiles": "C[C@H](CO)N1C[C@H](C)[C@H](CN(C)Cc2ccncc2)Oc2ccc(NS(=O)(=O)c3cn(C)cn3)cc2CC1=O", "cytotoxicity call": "inactive"},
      {"smiles": "C[C@H](CO)N1C[C@H](C)[C@H](CN(C)C(=O)Nc2ccccc2)Oc2ccc(NC(=O)CCCN(C)C)cc2C1=O", "cytotoxicity call": "inactive"},
      {"smiles": "COc1ccc(CC(N)C(=O)NC2C(CO)OC(n3cnc4c(N(C)C)ncnc43)C2O)cc1.Cl.Cl", "note": "(centres undefined)", "cytotoxicity call": "active"},
      {"smiles": "O=C(CCCCCNC(=O)OCCCCO[C@@H]1C[C@H](c2ccc(Br)cc2)C=C(C(=O)N2CCN(Cc3ccccc3)CC2)O1)NO", "cytotoxicity call": "inactive"},
      {"smiles": "C[C@@H]1CN([C@H](C)CO)S(=O)(=O)c2ccc(C#CCN(C)C)cc2O[C@H]1CN(C)S(C)(=O)=O", "cytotoxicity call": "inactive"},
      {"smiles": "C[C@@H]1CN([C@@H](C)CO)C(=O)c2cccc(NC(=O)C3CC3)c2O[C@H]1CN(C)Cc1ccc(Oc2ccccc2)cc1", "cytotoxicity call": "inactive"},
      {"smiles": "CCCNC(=O)N1C[C@]2(CN(C2)S(=O)(=O)c2ccccc2)c2c(n(c3cc(ccc23)OC)C)[C@H]1CO", "cytotoxicity call": "active"},
      {"smiles": "C[C@@H]1CN([C@H](C)CO)C(=O)Cc2cc(NC(=O)CCCN(C)C)ccc2O[C@@H]1CN(C)Cc1ccc(Oc2ccccc2)cc1", "cytotoxicity call": "active"},
      {"smiles": "C[C@H](CO)N1C[C@H](C)[C@@H](CN(C)C(=O)Nc2ccccc2)OCCCC[C@H](C)Oc2ccc(NS(=O)(=O)c3ccc(F)cc3)cc2C1=O", "cytotoxicity call": "inactive"},
      {"smiles": "CC(C)N1C[C@@H](CNCc2ccc(Oc3ccccc3)cc2)Oc2c(NC(=O)c3ccncc3)cccc2C1=O", "cytotoxicity call": "inactive"},
      {"smiles": "Cc1noc(C)c1NC(=O)N(C)C[C@H]1Oc2c(NC(=O)c3cnccn3)cccc2C(=O)N([C@@H](C)CO)C[C@H]1C", "cytotoxicity call": "inactive"},
      {"smiles": "C[C@@H]1CN([C@H](C)CO)C(=O)c2cc(C#Cc3cccc(F)c3)cnc2O[C@@H]1CN(C)C(=O)C1CCOCC1", "cytotoxicity call": "inactive"},
      {"smiles": "Nc1c(C(=O)O)cnc2nc(N3CCOCC3)nn12", "cytotoxicity call": "inactive"},
      {"smiles": "C[C@H]1CN([C@@H](C)CO)C(=O)c2cc(NC(=O)c3ccncc3)ccc2O[C@H]1CN(C)S(=O)(=O)c1cccs1", "cytotoxicity call": "inactive"},
      {"smiles": "C[C@H]1CN([C@@H](C)CO)C(=O)Cc2cc(NS(=O)(=O)c3ccc(Cl)cc3)ccc2O[C@@H]1CN(C)C", "cytotoxicity call": "active"},
      {"smiles": "C[C@@H]1CCCCO[C@@H](CN(C)Cc2ccc(Cl)c(Cl)c2)[C@@H](C)CN([C@@H](C)CO)C(=O)c2cc(NC(=O)Nc3ccc(C(F)(F)F)cc3)ccc2O1", "cytotoxicity call": "inactive"},
      {"smiles": "OC[C@@H]1CCCCN1", "cytotoxicity call": "inactive"},
      {"smiles": "C[C@@H]1CN([C@@H](C)CO)C(=O)Cc2cc(NC(=O)Nc3cccc4ccccc34)ccc2O[C@@H]1CN(C)S(=O)(=O)c1cccs1", "cytotoxicity call": "active"},
      {"smiles": "Cc1ccc(S(=O)(=O)Nc2ccc3c(c2)C(=O)N([C@@H](C)CO)C[C@@H](C)[C@@H](CN(C)C(=O)NC(C)C)O3)cc1", "cytotoxicity call": "inactive"},
      {"smiles": "C[C@H](CO)N1C[C@H](C)[C@H](CN(C)C)Oc2cc(C#C[C@@H](C)O)ccc2S1(=O)=O", "cytotoxicity call": "inactive"},
      {"smiles": "COc1ccc(S(=O)(=O)Nc2cccc3c2O[C@H](CN(C)Cc2ccc(Oc4ccccc4)cc2)[C@H](C)CN([C@H](C)CO)C3=O)cc1", "cytotoxicity call": "inactive"},
      {"smiles": "COCC(=O)N[C@H]1C=C[C@@H](CC(=O)N2CCCCC2)O[C@@H]1CO", "cytotoxicity call": "inactive"},
      {"smiles": "C[C@@H]1CN([C@@H](C)CO)C(=O)c2cccc(NC(=O)C3CC3)c2O[C@@H]1CN(C)Cc1ccc(Oc2ccccc2)cc1", "cytotoxicity call": "inactive"}
    ]}
  ]
}
